Test results taken from PubChem BioAssay (EPA / NIEHS).
Several values for one entry are separate records, joined by “and”; a condition that tells them apart may be missing. Equal values may be shown once. Results filed as inconclusive are left out. Activity calls are given as the source filed them. The calls were made as follows: active = hit-call score of the fitted dose curve at least 0.9, where 1 is the maximum; inconclusive = response in the unintended direction; inactive = score below 0.9.

The compounds below were run against human Vascular Endothelial Growth Factor Receptor 1 (VEGFR1), FLT1 (gene 2321) (UniProt P17948) (assay: NVS_ENZ_hVEGFR1: NovaScreen (NVS) Enzymatic Assay for human Vascular Endothelial Growth Factor Receptor 1 (VEGFR1) (AID 2283226)).
Sequence of human Vascular Endothelial Growth Factor Receptor 1 (VEGFR1), FLT1 (gene 2321) (P17948 whole entry, looked up): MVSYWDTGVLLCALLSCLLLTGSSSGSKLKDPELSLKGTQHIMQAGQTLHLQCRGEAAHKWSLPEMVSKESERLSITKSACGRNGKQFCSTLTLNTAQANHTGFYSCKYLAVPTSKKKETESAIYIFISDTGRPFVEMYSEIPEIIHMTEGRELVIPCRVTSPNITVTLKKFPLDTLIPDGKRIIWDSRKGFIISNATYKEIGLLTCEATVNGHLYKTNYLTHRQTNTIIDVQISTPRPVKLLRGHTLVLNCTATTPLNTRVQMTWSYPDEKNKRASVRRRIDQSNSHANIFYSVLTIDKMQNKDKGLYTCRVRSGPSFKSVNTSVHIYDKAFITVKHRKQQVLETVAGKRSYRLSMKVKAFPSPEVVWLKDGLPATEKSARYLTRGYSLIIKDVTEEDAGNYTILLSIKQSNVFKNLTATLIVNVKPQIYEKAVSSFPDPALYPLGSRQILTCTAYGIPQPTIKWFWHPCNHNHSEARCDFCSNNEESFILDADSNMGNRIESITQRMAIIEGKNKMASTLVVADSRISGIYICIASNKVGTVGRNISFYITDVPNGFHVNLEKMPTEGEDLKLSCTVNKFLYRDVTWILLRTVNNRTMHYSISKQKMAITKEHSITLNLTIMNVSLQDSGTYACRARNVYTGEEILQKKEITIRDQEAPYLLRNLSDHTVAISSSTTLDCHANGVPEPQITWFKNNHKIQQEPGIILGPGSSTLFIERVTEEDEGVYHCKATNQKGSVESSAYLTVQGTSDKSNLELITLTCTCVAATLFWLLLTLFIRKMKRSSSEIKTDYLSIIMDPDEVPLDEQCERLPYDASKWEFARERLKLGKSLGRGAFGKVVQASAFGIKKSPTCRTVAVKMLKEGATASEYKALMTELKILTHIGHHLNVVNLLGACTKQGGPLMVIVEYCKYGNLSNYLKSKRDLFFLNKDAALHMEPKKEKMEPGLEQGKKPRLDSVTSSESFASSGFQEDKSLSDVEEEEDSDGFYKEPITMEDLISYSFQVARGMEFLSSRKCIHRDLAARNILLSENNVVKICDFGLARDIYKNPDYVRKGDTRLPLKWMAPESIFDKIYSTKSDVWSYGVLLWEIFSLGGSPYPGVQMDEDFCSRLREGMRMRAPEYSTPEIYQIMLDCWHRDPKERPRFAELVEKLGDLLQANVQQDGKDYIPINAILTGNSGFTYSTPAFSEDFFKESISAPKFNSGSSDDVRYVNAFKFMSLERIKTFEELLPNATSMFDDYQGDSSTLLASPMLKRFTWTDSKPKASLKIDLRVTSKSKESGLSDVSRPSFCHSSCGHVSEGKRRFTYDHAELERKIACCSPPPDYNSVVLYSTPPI
Procedure, shortened: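 Kinase activity of recombinant human VEGFR1 was read by fluorescence after electrophoretic separation of product from substrate, 1 h post-dosing; initial duplicate single-point testing at 25 uM, followed by concentration-series follow-up, with DMSO as baseline.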
In the case of CC(=O)Nc1ccc(O)cc1, the outcome is reported as “inactive”.
Cc1[nH]nc2c1N=C(c1ccccc1Cl)c1cc([N+](=O)[O-])ccc1N2 was tested, and the AC50 was 0.0098 µM (active).
CCCCCCCCCCCCCCCCCC[N+](C)(C)Cc1ccccc1 was tested, and the outcome was “inactive”.
In the case of NC(=NCCCCCCN=C(N)/N=C(\N)Nc1ccc(Cl)cc1)/N=C(\N)Nc1ccc(Cl)cc1, the AC50 is reported as 27.6 µM (active).

What follows are compounds tested against rabbit Imidazoline 2 Central (I2C), CKB (gene 100009085) (UniProt P00567) (assay: NVS_ENZ_rabI2C: NovaScreen (NVS) Enzymatic Assay for rabbit Imidazoline 2 Central (I2C) (AID 2283228)).
Procedure, shortened: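 Rabbit brain membranes, cell-free; readout by filter-based scintillation counting 1.5 hours after dosing, loss of signal vs DMSO. Initial duplicate test at 25 uM, then concentration-response with 50 uM top concentration.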
In the case of CN(C)CCOC(c1ccccc1)c1ccccc1, the AC50 is reported as 8.46 µM (active).
In the case of N=C(N)c1ccc(OCCCCCOc2ccc(C(=N)N)cc2)cc1, the AC50 is reported as 0.0332 µM (active).
With O=C(CCCN1CCC(O)(c2ccc(Cl)cc2)CC1)c1ccc(F)cc1 the AC50 was 14.4 µM (active).
CCCCc1oc2ccccc2c1C(=O)c1cc(I)c(OCCN(CC)CC)c(I)c1 was tested, and the outcome was “inactive”.

These compounds were tested against human Vascular Endothelial Growth Factor Receptor 2 (VEGFR2), KDR (gene 3791) (UniProt P35968) (assay: NVS_ENZ_hVEGFR2: NovaScreen (NVS) Enzymatic Assay for human Vascular Endothelial Growth Factor Receptor 2 (VEGFR2) (AID 2283230)).
Sequence of human Vascular Endothelial Growth Factor Receptor 2 (VEGFR2), KDR (gene 3791) (P35968 whole entry, looked up): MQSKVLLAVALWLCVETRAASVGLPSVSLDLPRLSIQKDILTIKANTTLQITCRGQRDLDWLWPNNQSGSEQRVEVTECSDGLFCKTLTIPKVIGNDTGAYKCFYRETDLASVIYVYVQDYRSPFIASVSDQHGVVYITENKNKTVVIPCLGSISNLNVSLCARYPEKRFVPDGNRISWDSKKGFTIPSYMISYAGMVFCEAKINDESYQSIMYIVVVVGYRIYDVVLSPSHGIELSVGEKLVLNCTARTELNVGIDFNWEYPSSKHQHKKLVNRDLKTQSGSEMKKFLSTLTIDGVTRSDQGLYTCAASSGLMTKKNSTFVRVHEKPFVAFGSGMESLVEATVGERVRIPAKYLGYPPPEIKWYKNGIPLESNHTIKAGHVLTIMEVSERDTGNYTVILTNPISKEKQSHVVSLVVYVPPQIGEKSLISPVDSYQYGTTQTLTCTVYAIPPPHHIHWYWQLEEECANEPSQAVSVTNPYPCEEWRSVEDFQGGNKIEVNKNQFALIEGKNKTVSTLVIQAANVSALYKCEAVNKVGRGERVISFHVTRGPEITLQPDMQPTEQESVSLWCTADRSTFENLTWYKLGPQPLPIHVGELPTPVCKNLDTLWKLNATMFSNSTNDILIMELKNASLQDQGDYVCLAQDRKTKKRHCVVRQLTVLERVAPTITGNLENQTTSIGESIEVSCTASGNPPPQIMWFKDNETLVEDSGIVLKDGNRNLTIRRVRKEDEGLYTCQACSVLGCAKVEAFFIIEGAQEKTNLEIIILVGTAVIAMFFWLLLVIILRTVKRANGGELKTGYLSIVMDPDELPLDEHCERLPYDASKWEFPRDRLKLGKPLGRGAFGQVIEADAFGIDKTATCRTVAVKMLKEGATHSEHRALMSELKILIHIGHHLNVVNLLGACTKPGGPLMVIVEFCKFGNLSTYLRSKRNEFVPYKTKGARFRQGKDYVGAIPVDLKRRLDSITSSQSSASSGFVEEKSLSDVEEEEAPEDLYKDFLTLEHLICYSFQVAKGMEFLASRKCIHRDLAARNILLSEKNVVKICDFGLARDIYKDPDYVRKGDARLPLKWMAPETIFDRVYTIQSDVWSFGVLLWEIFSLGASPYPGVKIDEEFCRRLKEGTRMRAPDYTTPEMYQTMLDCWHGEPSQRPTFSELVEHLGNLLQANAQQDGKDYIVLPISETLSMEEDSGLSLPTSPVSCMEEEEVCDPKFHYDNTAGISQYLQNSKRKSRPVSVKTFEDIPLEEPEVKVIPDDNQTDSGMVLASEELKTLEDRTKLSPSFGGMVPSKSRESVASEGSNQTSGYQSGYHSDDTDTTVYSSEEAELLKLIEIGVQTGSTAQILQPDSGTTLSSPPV
Procedure, shortened: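 Cell-free recombinant VEGFR2 kinase, fluorescent substrate with electrophoretic mobility-shift separation; read 1 h after dosing. Screened at 25 uM in duplicate, hits to concentration-response up to 50 uM; loss-of-signal versus DMSO.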
In the case of CCCCCCCCCCCCOS(=O)(=O)O, the AC50 is reported as 16.9 µM (active).
For Cc1[nH]nc2c1N=C(c1ccccc1Cl)c1cc([N+](=O)[O-])ccc1N2, the AC50 was 0.00463 µM (active).
For CCCCc1oc2ccccc2c1C(=O)c1cc(I)c(OCCN(CC)CC)c(I)c1, the outcome was “inactive”.

What follows are compounds tested against sheep Cyclooxygenase-2 (Cox2), PTGS2 (gene 443460) (UniProt P79208) (assay: NVS_ENZ_oCOX2: NovaScreen (NVS) Enzymatic Assay for sheep Cyclooxygenase-2 (Cox2) (AID 2283231)).
Sequence of sheep Cyclooxygenase-2 (Cox2), PTGS2 (gene 443460) (P79208 whole entry, looked up): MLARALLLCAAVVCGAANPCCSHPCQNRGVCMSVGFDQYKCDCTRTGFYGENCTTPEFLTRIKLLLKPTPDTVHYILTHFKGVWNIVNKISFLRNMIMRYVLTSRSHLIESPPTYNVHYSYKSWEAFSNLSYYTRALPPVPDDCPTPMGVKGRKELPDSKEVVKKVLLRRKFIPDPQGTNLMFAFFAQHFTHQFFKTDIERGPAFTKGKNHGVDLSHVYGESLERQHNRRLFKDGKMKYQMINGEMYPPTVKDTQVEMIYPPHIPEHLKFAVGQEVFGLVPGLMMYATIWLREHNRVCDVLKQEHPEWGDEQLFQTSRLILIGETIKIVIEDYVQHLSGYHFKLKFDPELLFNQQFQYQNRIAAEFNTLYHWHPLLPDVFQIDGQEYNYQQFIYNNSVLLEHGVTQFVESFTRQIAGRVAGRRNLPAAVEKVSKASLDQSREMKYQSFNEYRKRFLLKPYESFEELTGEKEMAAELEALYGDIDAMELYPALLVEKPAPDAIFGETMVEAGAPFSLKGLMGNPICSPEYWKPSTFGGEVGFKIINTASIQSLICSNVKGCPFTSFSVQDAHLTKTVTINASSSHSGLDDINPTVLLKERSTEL
Procedure, shortened: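 Compounds were first run at 25 uM in duplicate against tissue-extracted ovine COX-2; those passing a preset inhibition threshold went to singleton concentration-response testing with a 50 uM maximum. Read-out: absorbance at 0.66 hour.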
For CC(=O)Nc1ccc(O)cc1, the outcome was “inactive”.
For N=C(N)c1ccc(OCCCCCOc2ccc(C(=N)N)cc2)cc1, the AC50 was 7.19 µM (active).
For CCCCC=O, the outcome was “inactive”.
With OCC(CO)(CBr)CBr the AC50 was 16.7 µM (active).
In the case of CS(=O)(=O)c1ccc([C@@H](CC2CCCC2)C(=O)Nc2cnccn2)cc1Cl, the AC50 is reported as 25 µM (active).

What follows are compounds tested against sheep Cyclooxygenase-1 (Cox1), PTGS1 (gene 443551) (UniProt P05979) (assay: NVS_ENZ_oCOX1: NovaScreen (NVS) Enzymatic Assay for sheep Cyclooxygenase-1 (Cox1) (AID 2283239);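 also: actives reduce cyclooxygenase activity so potencies are for inhibitors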).
Sequence of sheep Cyclooxygenase-1 (Cox1), PTGS1 (gene 443551) (P05979 whole entry, looked up): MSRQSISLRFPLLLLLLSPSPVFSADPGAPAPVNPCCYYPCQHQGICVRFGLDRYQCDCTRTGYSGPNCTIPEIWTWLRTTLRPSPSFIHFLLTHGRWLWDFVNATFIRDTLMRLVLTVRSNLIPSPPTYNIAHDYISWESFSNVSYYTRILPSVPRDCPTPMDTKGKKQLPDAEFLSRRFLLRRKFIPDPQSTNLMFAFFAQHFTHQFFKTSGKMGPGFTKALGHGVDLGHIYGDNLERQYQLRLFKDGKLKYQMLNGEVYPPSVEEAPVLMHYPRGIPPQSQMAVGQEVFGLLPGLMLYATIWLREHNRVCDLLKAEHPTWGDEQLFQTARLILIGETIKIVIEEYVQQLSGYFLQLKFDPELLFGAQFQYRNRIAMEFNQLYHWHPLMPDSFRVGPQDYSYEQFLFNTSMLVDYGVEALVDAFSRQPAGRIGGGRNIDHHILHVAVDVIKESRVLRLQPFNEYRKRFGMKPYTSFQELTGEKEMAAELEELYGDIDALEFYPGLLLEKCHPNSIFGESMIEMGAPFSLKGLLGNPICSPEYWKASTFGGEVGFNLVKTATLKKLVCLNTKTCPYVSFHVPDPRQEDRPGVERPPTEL
Procedure, shortened: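 Ovine seminal vesicle extract; absorbance (colorimetric) enzyme read-out at 0.66 h post-dose. Primary: single conc 25 uM, duplicate. Follow-up: concentration series on actives. Activity = signal loss vs DMSO baseline.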
For CN(Cc1cnc2nc(N)nc(N)c2n1)c1ccc(C(=O)N[C@@H](CCC(=O)O)C(=O)O)cc1, the AC50 was 1.98 µM (active).
CC1=NN(c2ccccc2)C(=O)C1 was tested, and the AC50 was 28.2 µM (active).
CCCCCCCCCCCCCCCCCC[N+](C)(C)Cc1ccccc1 was tested, and the outcome was “inactive”.
With CNNCc1ccc(C(=O)NC(C)C)cc1 the AC50 was 25 µM (active).
In the case of CCC(=O)O, the AC50 is reported as 0.00683 µM (active).
In the case of Cc1ccc(C(=O)c2ccccc2)cc1, the AC50 is reported as 15.5 µM (active).

What follows are compounds tested against bovine Dopamine Receptor (DR), Non-selective Binding, DRD1 (gene 281125) (UniProt Q95136) (assay: NVS_GPCR_bDR_NonSelective: NovaScreen (NVS) G Protein-Coupled Receptor Assay for bovine Dopamine Receptor (DR), Non-selective Binding (AID 2283241)).
Sequence of bovine Dopamine Receptor (DR), Non-selective Binding, DRD1 (gene 281125) (Q95136 whole entry, looked up): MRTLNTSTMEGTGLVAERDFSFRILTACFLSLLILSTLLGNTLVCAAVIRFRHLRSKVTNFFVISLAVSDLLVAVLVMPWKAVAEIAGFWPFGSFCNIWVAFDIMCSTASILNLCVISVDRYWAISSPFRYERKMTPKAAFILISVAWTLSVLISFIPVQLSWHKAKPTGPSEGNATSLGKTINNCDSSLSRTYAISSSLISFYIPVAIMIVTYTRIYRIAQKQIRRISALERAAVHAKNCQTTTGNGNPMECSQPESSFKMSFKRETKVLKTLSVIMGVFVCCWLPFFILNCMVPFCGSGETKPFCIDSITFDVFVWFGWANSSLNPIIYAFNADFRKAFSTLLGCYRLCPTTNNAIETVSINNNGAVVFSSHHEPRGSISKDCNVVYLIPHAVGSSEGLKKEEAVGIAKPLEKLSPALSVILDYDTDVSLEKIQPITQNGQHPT
Procedure, shortened: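 Filter-based radioligand binding with bovine striatal membrane, incubated 1 h; DMSO as negative baseline. Initial duplicate single-point test at 25 uM preceded concentration series for actives.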
For CN(C)CCOC(c1ccccc1)c1ccccc1, the AC50 was 5.83 µM (active).
For N=C(N)c1ccc(OCCCCCOc2ccc(C(=N)N)cc2)cc1, the outcome was “inactive”.
In the case of O=C(CCCN1CCC(O)(c2ccc(Cl)cc2)CC1)c1ccc(F)cc1, the AC50 is reported as 0.0124 µM (active).

The compounds below were run on bovine Histamine 1 Receptor (H1), gene 281231 (assay: NVS_GPCR_bH1: NovaScreen (NVS) G Protein-Coupled Receptor Assay for bovine Histamine 1 Receptor (H1) (AID 2283246)).
Procedure, shortened: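 Hits from a 25 uM duplicate primary screen were retested in concentration series (top 50 uM); binding measured as scintillation-counted displacement of radioligand from bovine cerebellar membranes after 1 h, normalised to DMSO.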
CN(C)CCOC(c1ccccc1)c1ccccc1 was tested, and the AC50 was 0.101 µM (active).
With N=C(N)c1ccc(OCCCCCOc2ccc(C(=N)N)cc2)cc1 the outcome was “inactive”.
With O=C(CCCN1CCC(O)(c2ccc(Cl)cc2)CC1)c1ccc(F)cc1 the AC50 was 10.5 µM (active).

Each compound was assayed against guinea pig Leukotriene D4 Receptor (LTD4), CYSLTR1 (gene 100135514) (UniProt Q2NNR5) (assay: NVS_GPCR_gLTD4: NovaScreen (NVS) G Protein-Coupled Receptor Assay for guinea pig Leukotriene D4 Receptor (LTD4) (AID 2283248)).
Sequence of guinea pig Leukotriene D4 Receptor (LTD4), CYSLTR1 (gene 100135514) (Q2NNR5 whole entry, looked up): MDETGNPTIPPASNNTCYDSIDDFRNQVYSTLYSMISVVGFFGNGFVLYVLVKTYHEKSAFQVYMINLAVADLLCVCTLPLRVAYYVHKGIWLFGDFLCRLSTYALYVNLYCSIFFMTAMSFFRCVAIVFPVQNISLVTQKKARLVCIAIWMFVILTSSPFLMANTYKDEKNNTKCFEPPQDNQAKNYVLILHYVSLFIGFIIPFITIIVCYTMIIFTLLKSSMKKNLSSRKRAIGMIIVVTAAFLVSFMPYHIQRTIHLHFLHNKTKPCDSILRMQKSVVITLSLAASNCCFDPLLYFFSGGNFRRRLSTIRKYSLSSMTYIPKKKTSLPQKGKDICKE
Procedure, shortened: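 Guinea pig lung membrane preparation; bound radioligand measured by filter scintillation after 1 h, loss of signal versus DMSO marking displacement. Compounds tested at 25 uM in duplicate, hits retested to max 50 uM.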
With CCCCCCCCCCCCOS(=O)(=O)O the AC50 was 8.99 µM (active).
In the case of CC(C)(C)c1ccc(O)c(O)c1, the outcome is reported as “inactive”.
CS(=O)(=O)c1ccc([C@@H](CC2CCCC2)C(=O)Nc2cnccn2)cc1Cl was tested, and the outcome was “inactive”.
In the case of CCCCCCCCCCCCCCCC(=O)OC, the outcome is reported as “inactive”.

Each compound was assayed on guinea pig Muscarinic, Peripheral (Mperiperal) Receptor, Non-selective Binding, gene 100379235 (assay: NVS_GPCR_gMPeripheral_NonSelective: NovaScreen (NVS) G Protein-Coupled Receptor Assay for guinea pig Muscarinic, Peripheral (Mperiperal) Receptor, Non-selective Binding (AID 2283250)).
Procedure, shortened: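 Screened in duplicate at 25 uM, hits retested in concentration series to 50 uM max, using bladder membrane radioligand displacement from guinea pig. Filtration and scintillation counting 1 h post-dose, fitted relative to DMSO.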
With CN(C)CCOC(c1ccccc1)c1ccccc1 the AC50 was 0.574 µM (active).
With N=C(N)c1ccc(OCCCCCOc2ccc(C(=N)N)cc2)cc1 the AC50 was 0.954 µM (active).
For O=C(CCCN1CCC(O)(c2ccc(Cl)cc2)CC1)c1ccc(F)cc1, the AC50 was 5.15 µM (active).

These compounds were tested against human Serotonin, 5-Hydroxytryptamine Receptor 5A (5HT5A), HTR5A (gene 3361) (UniProt P47898) (assay: NVS_GPCR_h5HT5A: NovaScreen (NVS) G Protein-Coupled Receptor Assay for human Serotonin, 5-Hydroxytryptamine Receptor 5A (5HT5A) (AID 2283251)).
Procedure, shortened: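 Membranes from HEK293 cells, radioligand binding read by filtration and scintillation after 1 h. Single-concentration duplicate testing at 25 uM, then concentration-response for actives; positive-direction fitting relative to DMSO.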
In the case of CCCCCCCCCCCCOS(=O)(=O)O, the AC50 is reported as 9.77 µM (active).
N=C(N)c1ccc(OCCCCCOc2ccc(C(=N)N)cc2)cc1 was tested, and the outcome was “inactive”.
In the case of O=C(CCCN1CCC(O)(c2ccc(Cl)cc2)CC1)c1ccc(F)cc1, the outcome is reported as “inactive”.
With CCCCc1oc2ccccc2c1C(=O)c1cc(I)c(OCCN(CC)CC)c(I)c1 the AC50 was 13.7 µM (active).

Each compound was assayed against guinea pig Opioid, Kappa 1 Receptor (OpiateK), OPRK1 (gene 100135587) (UniProt P41144) (assay: NVS_GPCR_gOpiateK: NovaScreen (NVS) G Protein-Coupled Receptor Assay for guinea pig Opioid, Kappa 1 Receptor (OpiateK) (AID 2283252);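 also: radioligand displacement from kappa opioid receptor in guinea pig cerebellar membranes; active means reduced radioligand binding relative to DMSO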).
Sequence of guinea pig Opioid, Kappa 1 Receptor (OpiateK), OPRK1 (gene 100135587) (P41144 whole entry, looked up): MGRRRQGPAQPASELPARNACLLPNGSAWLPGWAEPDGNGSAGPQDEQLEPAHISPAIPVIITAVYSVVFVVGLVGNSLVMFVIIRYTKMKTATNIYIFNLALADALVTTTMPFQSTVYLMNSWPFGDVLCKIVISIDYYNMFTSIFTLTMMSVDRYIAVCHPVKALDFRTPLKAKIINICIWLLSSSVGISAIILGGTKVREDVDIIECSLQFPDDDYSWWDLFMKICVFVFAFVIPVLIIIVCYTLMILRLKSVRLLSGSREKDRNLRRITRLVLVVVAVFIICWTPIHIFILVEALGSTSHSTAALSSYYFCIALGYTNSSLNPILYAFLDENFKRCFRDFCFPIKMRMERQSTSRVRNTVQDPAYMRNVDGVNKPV
Procedure, shortened: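 Cell-free tissue prep: guinea pig cerebellar membranes, radioligand displacement, 2 h incubation. Readout: filtration plus scintillation counting. Primary single-point 25 uM duplicate; actives retested in concentration series; DMSO negative control.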
With CN(C)CCOC(c1ccccc1)c1ccccc1 the AC50 was 13 µM (active).
With O=C1OC2(c3ccccc31)c1cc(I)c(O)c(I)c1Oc1c2cc(I)c(O)c1I the outcome was “inactive”.
With N=C(N)c1ccc(OCCCCCOc2ccc(C(=N)N)cc2)cc1 the AC50 was 17.2 µM (active).
For C=CC(C)(CCC=C(C)C)OC(C)=O (configuration not stated), the AC50 was 46.5 µM (active).
In the case of CN(C)c1ccc(C(=C2C=CC(=[N+](C)C)C=C2)c2ccccc2)cc1, the AC50 is reported as 15 µM (active) and 12.5 µM (active).

What follows are compounds tested against human Adenosine A1 Receptor (AdoRA1), ADORA1 (gene 134) (UniProt P30542) (assay: NVS_GPCR_hAdoRA1: NovaScreen (NVS) G Protein-Coupled Receptor Assay for human Adenosine A1 Receptor (AdoRA1) (AID 2283254)).
Procedure, shortened: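 Each chemical is first tested twice at 25 uM, actives later in dilution series, against a radioligand bound to human cortex membranes; after 1 h, filter-retained counts are compared with DMSO controls, lower signal indicating displacement.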
In the case of CN(Cc1cnc2nc(N)nc(N)c2n1)c1ccc(C(=O)N[C@@H](CCC(=O)O)C(=O)O)cc1, the outcome is reported as “inactive”.
For O=C1OC2(c3ccccc31)c1cc(I)c(O)c(I)c1Oc1c2cc(I)c(O)c1I, the AC50 was 6.25 µM (active).
Cc1[nH]nc2c1N=C(c1ccccc1Cl)c1cc([N+](=O)[O-])ccc1N2 was tested, and the outcome was “inactive”.
In the case of CCCCc1oc2ccccc2c1C(=O)c1cc(I)c(OCCN(CC)CC)c(I)c1, the outcome is reported as “inactive”.
CS(=O)(=O)c1ccc([C@@H](CC2CCCC2)C(=O)Nc2cnccn2)cc1Cl was tested, and the outcome was “inactive”.

What follows are compounds tested against human Serotonin, 5-Hydroxytryptamine Receptor 7 (5HT7), HTR7 (gene 3363) (UniProt P34969) (assay: NVS_GPCR_h5HT7: NovaScreen (NVS) G Protein-Coupled Receptor Assay for human Serotonin, 5-Hydroxytryptamine Receptor 7 (5HT7) (AID 2283255);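 also: hits reduce specific radioligand binding relative to DMSO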).
Procedure, shortened: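 Filter-bound radioactivity counted after 1 h, with loss of specific radioligand binding fitted against DMSO. Membrane protein came from CHO cells expressing human 5HT7. Chemicals were tested first at 25 uM in duplicate, then in concentration series if active.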
For CCCCCCCCCCCCOS(=O)(=O)O, the AC50 was 25 µM (active).
With N=C(N)c1ccc(OCCCCCOc2ccc(C(=N)N)cc2)cc1 the AC50 was 3.18 µM (active).
In the case of CCCCc1oc2ccccc2c1C(=O)c1cc(I)c(OCCN(CC)CC)c(I)c1, the AC50 is reported as 6.72 µM (active).
